Assay results taken from the supplement of paper PMC3545927.
The list shows a part of the results. How many sequences the whole screen found active is unknown.

Target: furin, P09958
Experiment: furin cleavage Z-score vs untreated control; higher = more cleavage, active = 3.5 or more, inactive = 1 or less, 8 variable residues between constant flanks
How it was run: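 Reactions of 0.01 ml ran for 7.5, 15 or 30 min in 50 mM HEPES pH 7.5 with CaCl2 and NaCl, at 1:10 enzyme:substrate. In them, purified furin acted on bead-held 8-mer peptides fused to a cDNA oligonucleotide. The cleavage Z-score was obtained by lowess-adjusting log sequencing counts of released DNA against furin-free reactions and scaling by median absolute deviation.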

Chain of furin, P09958 (P09958 whole entry): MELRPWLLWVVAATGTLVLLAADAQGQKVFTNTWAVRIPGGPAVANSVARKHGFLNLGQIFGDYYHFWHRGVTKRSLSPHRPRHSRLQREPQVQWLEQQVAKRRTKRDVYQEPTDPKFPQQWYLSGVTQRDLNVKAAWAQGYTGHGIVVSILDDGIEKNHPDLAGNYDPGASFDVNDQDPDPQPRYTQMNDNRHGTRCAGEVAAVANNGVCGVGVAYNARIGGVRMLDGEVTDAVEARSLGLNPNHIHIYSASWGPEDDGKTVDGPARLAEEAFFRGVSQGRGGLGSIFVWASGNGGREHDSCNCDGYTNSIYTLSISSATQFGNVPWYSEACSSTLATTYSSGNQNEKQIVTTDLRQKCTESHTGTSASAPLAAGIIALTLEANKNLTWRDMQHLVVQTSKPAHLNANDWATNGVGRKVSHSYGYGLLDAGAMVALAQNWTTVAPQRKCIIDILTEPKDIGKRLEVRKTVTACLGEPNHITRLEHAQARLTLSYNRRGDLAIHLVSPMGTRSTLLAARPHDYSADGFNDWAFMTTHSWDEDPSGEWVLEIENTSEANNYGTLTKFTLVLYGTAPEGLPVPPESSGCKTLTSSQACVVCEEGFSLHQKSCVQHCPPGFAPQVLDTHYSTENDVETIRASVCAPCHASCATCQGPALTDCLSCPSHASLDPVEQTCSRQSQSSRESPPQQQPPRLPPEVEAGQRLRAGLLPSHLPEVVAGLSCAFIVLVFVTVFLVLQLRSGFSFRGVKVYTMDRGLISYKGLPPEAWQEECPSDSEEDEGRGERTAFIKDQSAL

Sequence | furin cleavage Z-score (7.5 min) | furin cleavage Z-score (15 min) | furin cleavage Z-score (30 min)
CAFIPVENLEAGNASASA [HC758] | -2.14 (inactive) | -0.887 (inactive) | -1.28 (inactive)
CAMEECSVHLAGNASASA [HC1730] | -0.159 (inactive) | -0.406 (inactive) | 0.608 (inactive)
CARRRRKQRKAGNASASA [FS-2791] | 2.34 | 4.43 (active) | 4.61 (active)
CACRRRRRRKAGNASASA [FS-583] | 7.53 (active) | 8.14 (active) | 6.13 (active)
CAMDYRGRRKAGNASASA [FS-1544] | -0.964 (inactive) | -0.642 (inactive) | 0.39 (inactive)
CAEPLRKKKKAGNASASA [FS-1320] | -0.899 (inactive) | -0.615 (inactive) | -0.879 (inactive)
CARQGRSGQKAGNASASA [FS-2063] | -0.381 (inactive) | 0.885 (inactive) | -0.813 (inactive)
CAEPHRRRRKAGNASASA [FS-415] | 4.43 (active) | 5.99 (active) | 6.78 (active)
CAEPRRSRRKAGNASASA [FS-23] | 3.35 | 6.04 (active) | 5.36 (active)
CAVYHGAGTRAGNASASA [HC701] | -1.21 (inactive) | -0.779 (inactive) | -0.813 (inactive)
CALLMCAVHPAGNASASA [HC598] | -0.584 (inactive) | -1.05 (inactive) | -0.438 (inactive)
CALERRSVYTAGNASASA [FS-1986] | -0.7 (inactive) | 0.537 (inactive) | -0.997 (inactive)
CAKTPCSGSWAGNASASA [HC1834] | -1.42 (inactive) | -1.89 (inactive) | -1.1 (inactive)
CAQREVPCHRAGNASASA [HC2442] | 1.83 | 1.74 | 0.0102 (inactive)
CALMRRRRRKAGNASASA [FS-1599] | 8.11 (active) | 10.6 (active) | 8.59 (active)
CAWTVYHGAGAGNASASA [HC700] | -0.0993 (inactive) | 1.58 | 1.31
CAIKKRSLRSAGNASASA [FS-1345] | 6.68 (active) | 5.55 (active) | 5.16 (active)
CASTPCSAHSAGNASASA [HC2577] | -0.571 (inactive) | 0.484 (inactive) | 1.4
CASTVRSLRSAGNASASA [FS-566] | 2.72 | 4.24 (active) | 4.81 (active)
CARRRKSASDAGNASASA [FS-2074] | -0.354 (inactive) | -0.175 (inactive) | 0.845 (inactive)
CAEVPCHRPIAGNASASA [HC2404] | 0.502 (inactive) | -0.467 (inactive) | 1.19
CAVVCCSQSYAGNASASA [HC2062] | 1.31 | 2.95 | 0.942 (inactive)
CALSHRSKRSAGNASASA [FS-1031] | 12.7 (active) | 12.6 (active) | 11.4 (active)
CARTHRSKRSAGNASASA [FS-957] | 11.6 (active) | 11.5 (active) | 8.26 (active)

Sequence | furin cleavage Z-score (7.5 min) | furin cleavage Z-score (15 min) | furin cleavage Z-score (30 min)
CARRRRDLGGAGNASASA [FS-1866] | 3.6 (active) | 2.23 | 1.75
CARRRRDHHMAGNASASA [FS-1838] | 7.82 (active) | 8.82 (active) | 7.36 (active)
CARRRRDTHFAGNASASA [FS-2785] | 8.52 (active) | 11.4 (active) | 10.2 (active)
CARRRKDDYAAGNASASA [FS-2073] | 0.651 (inactive) | 0.661 (inactive) | -1.05 (inactive)
CARRRGDSRGAGNASASA [HC732] | -0.828 (inactive) | -0.656 (inactive) | -0.847 (inactive)
CARHRRILQAAGNASASA [FS-2025] | -0.809 (inactive) | 0.0867 (inactive) | -0.324 (inactive)
CARRRRDLQAAGNASASA [FS-2075] | 8.41 (active) | 10.5 (active) | 8.73 (active)
CARRRRRPGGAGNASASA [FS-3065] | -0.191 (inactive) | -1.18 (inactive) | -0.53 (inactive)
CAVVCCSHSYAGNASASA [HC2055] | 1.14 | -0.432 (inactive) | 0.703 (inactive)
CAGEECSQHLAGNASASA [HC1676] | 0.0385 (inactive) | 1.42 | -0.903 (inactive)
CARRRRDLGSAGNASASA [FS-2517] | 10.6 (active) | 10 (active) | 9.26 (active)
CANEITLTHPAGNASASA [HC977] | -0.433 (inactive) | 0.337 (inactive) | 0.088 (inactive)
CAVNSWLGNIAGNASASA [HC1573] | 1.52 | 0.0684 (inactive) | -1.01 (inactive)
CARPPLGNWFAGNASASA [HC432] | 1.77 | 0.979 (inactive) | -0.0677 (inactive)
CAAKERLKRKAGNASASA [FS-213] | 9.07 (active) | 9.78 (active) | 9.62 (active)
CAWEKRSRGQAGNASASA [FS-2625] | -0.652 (inactive) | -0.795 (inactive) | -0.906 (inactive)
CAQWARYARWAGNASASA [FS-484] | -0.0806 (inactive) | 1.37 | 2.8
CALSKRKKRKAGNASASA [FS-827] | 8.35 (active) | 9.52 (active) | 8.96 (active)
CANKKRGGTAAGNASASA [WN4] | -1.48 (inactive) | -0.337 (inactive) | -0.0754 (inactive)
CARKERRKHKAGNASASA [FS-2959] | -0.0944 (inactive) | -0.106 (inactive) | 0.503 (inactive)
CADPKRTIGQAGNASASA [FS-1982] | 0.168 (inactive) | -0.891 (inactive) | -1.67 (inactive)
CAKRKRWTGQAGNASASA [FS-2478] | 1 | 4.62 (active) | 4.37 (active)
CANKKRKARWAGNASASA [FS-1238] | 6.93 (active) | 7.47 (active) | 9.18 (active)
